Growth data for 17 molecules are collected here from PubChem BioAssay (NCI).

Each structure is given as a SMILES string. Where “and” joins values, the source holds several entries; their conditions need not be identical. Equal entries are not always repeated. Compounds without any hit were thinned out: in the full panel of roughly 83,000, 20% have a hit.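 In brief: 96-well plates, 48 h treatment, single concentration, percent growth endpoint.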 Calls of active or inactive are those of the source. The calls were made as follows: active = growth percent below 10; inactive = the rest.

Among the test systems are HCT-15 colon; HT29 colon; SNB-75 CNS; SNB-19 CNS; U251 CNS; PC-3 prostate; SK-MEL-5 melanoma; UACC-62 melanoma; LOX IMVI melanoma; SK-MEL-28 melanoma.
Common to all, as to experiment: NCI-60 one-dose screen, 48 h (100 = growth as untreated, 0 = no growth, -100 = all killed)
Holding throughout (conditions): 10 µM unless noted

As to `COc1cc(NCCCCCNC(C)C)c2ncccc2c1`, the growth was 96.7% (inactive) and 96.6% (inactive) in the test with HCT-15 colon; 85.9% (inactive) and 67.1% (inactive) with HT29 colon; 84.2% (inactive) and 73.7% (inactive) in the test with SNB-75 CNS; 96.1% (inactive) and 81.2% (inactive) in the test on SNB-19 CNS; 94.8% (inactive) and 85.9% (inactive) in the test with U251 CNS; 86.3% (inactive) and 89.1% (inactive) with PC-3 prostate. Also, the growth in the test on SK-MEL-5 melanoma was 98.4% (inactive) and 99% (inactive); with UACC-62 melanoma it was 83.7% (inactive); in the test on LOX IMVI melanoma it was 87.3% (inactive) and 82.5% (inactive); in the test with SK-MEL-28 melanoma, 98.5% (inactive) and 98.7% (inactive).

Regarding `O=C(O)C1CSCN1` (stereo not given), the growth in the test on HCT-15 colon is 109% (inactive) and 96.3% (inactive); in the test on HT29 colon, 104% (inactive); with SNB-75 CNS it was 109% (inactive) and 73.5% (inactive); in the test with SNB-19 CNS, 105% (inactive) and 94% (inactive); with U251 CNS, 104% (inactive) and 97.6% (inactive); in the test on PC-3 prostate, 99.4% (inactive) and 112% (inactive). For the same molecule, the growth was 135% (inactive) with SK-MEL-5 melanoma; 105% (inactive) and 96% (inactive) with UACC-62 melanoma; 108% (inactive) and 102% (inactive) with LOX IMVI melanoma; 117% (inactive) and 114% (inactive) with SK-MEL-28 melanoma.

In the case of `CC1NC(C)c2ccc3ccccc3c2O1` (stereo not given), the growth was 106% (inactive) in the test with HCT-15 colon; 99.8% (inactive) in the test on HT29 colon; 85.6% (inactive) with SNB-75 CNS; 104% (inactive) in the test with SNB-19 CNS; 109% (inactive) with U251 CNS; 93.3% (inactive) with PC-3 prostate. Also, the growth in the test with SK-MEL-5 melanoma is 104% (inactive); with UACC-62 melanoma, 93.7% (inactive); in the test with LOX IMVI melanoma, 97.7% (inactive); in the test with SK-MEL-28 melanoma, 111% (inactive).

In the case of `CCN(C)c1ccccc1`, the growth in the test on HCT-15 colon was 101% (inactive); with HT29 colon, 103% (inactive); with SNB-75 CNS, 79.2% (inactive); in the test with SNB-19 CNS it was 106% (inactive); in the test on U251 CNS it was 99% (inactive); in the test on PC-3 prostate it was 95.8% (inactive). Moreover, the growth in the test with SK-MEL-5 melanoma is 100% (inactive); with UACC-62 melanoma it was 103% (inactive); with LOX IMVI melanoma, 98.4% (inactive); with SK-MEL-28 melanoma, 105% (inactive).

`NNC(=O)Nc1ccccc1`: the growth is 99.8% (inactive) in the test on HCT-15 colon; 106% (inactive) with HT29 colon; 87.9% (inactive) in the test with SNB-75 CNS; 102% (inactive) with SNB-19 CNS; 99.1% (inactive) in the test with U251 CNS; 93.5% (inactive) in the test on PC-3 prostate. Besides, the growth is 101% (inactive) in the test with SK-MEL-5 melanoma, 94.3% (inactive) with UACC-62 melanoma, 98.1% (inactive) with LOX IMVI melanoma and 109% (inactive) in the test on SK-MEL-28 melanoma.

With `Cc1nc2c(=O)[nH]c(=S)[nH]c2[nH]c1=O`, the growth in the test on HCT-15 colon is 105% (inactive) and 104% (inactive); in the test on HT29 colon it was 104% (inactive) and 105% (inactive); in the test on SNB-75 CNS it was 97.4% (inactive) and 84.1% (inactive); in the test on SNB-19 CNS, 104% (inactive) and 102% (inactive); with U251 CNS, 113% (inactive) and 104% (inactive); with PC-3 prostate, 105% (inactive) and 96.7% (inactive). Besides, the growth in the test on SK-MEL-5 melanoma is 111% (inactive); in the test with UACC-62 melanoma, 104% (inactive) and 100% (inactive); with LOX IMVI melanoma it was 96% (inactive); in the test with SK-MEL-28 melanoma, 111% (inactive) and 112% (inactive).

In the case of `COC(=O)c1cc(C(=O)OC)cc([N+](=O)[O-])c1`, the growth is 105% (inactive) in the test on HCT-15 colon; 111% (inactive) with HT29 colon; 72.5% (inactive) in the test on SNB-75 CNS; 118% (inactive) in the test on SNB-19 CNS; 94.4% (inactive) with U251 CNS; 98.7% (inactive) in the test with PC-3 prostate. Besides, the growth in the test on SK-MEL-5 melanoma was 109% (inactive); in the test on UACC-62 melanoma it was 102% (inactive); with LOX IMVI melanoma, 104% (inactive); in the test on SK-MEL-28 melanoma, 108% (inactive).

Take `OCCS`: the growth with HCT-15 colon is 104% (inactive); with HT29 colon, 97% (inactive); in the test on SNB-75 CNS, 91.1% (inactive); with SNB-19 CNS, 108% (inactive); with U251 CNS it was 95.3% (inactive); with PC-3 prostate it was 99.8% (inactive). Further, the growth in the test with SK-MEL-5 melanoma is 100% (inactive); in the test on UACC-62 melanoma it was 103% (inactive); in the test with LOX IMVI melanoma it was 96.2% (inactive); with SK-MEL-28 melanoma, 109% (inactive).

For the molecule `Cn1c(-c2ccccc2)cc(=O)cc1-c1ccccc1`, the growth is 22.7% (inactive) in the test with HCT-15 colon; 24.7% (inactive) with HT29 colon; 119% (inactive) with SNB-75 CNS; 89% (inactive) in the test with SNB-19 CNS; 82.7% (inactive) with U251 CNS; 67.1% (inactive) in the test with PC-3 prostate. Besides, the growth with SK-MEL-5 melanoma was 95.3% (inactive); in the test on UACC-62 melanoma it was 81.5% (inactive); in the test on LOX IMVI melanoma it was 73.2% (inactive); in the test on SK-MEL-28 melanoma, 118% (inactive).

For `NCCCCCC(=O)O`, the growth is 103% (inactive) [middle of 4 runs] in the test with HCT-15 colon; 100% (inactive) [middle of 4 runs] in the test with HT29 colon; 93.6% (inactive) [middle of 4 runs] with SNB-75 CNS; 103% (inactive) [middle of 4 runs] with SNB-19 CNS; 107% (inactive) and 104% (inactive) and 91.4% (inactive) in the test with U251 CNS; 106% (inactive) [middle of 4 runs] with PC-3 prostate. Also, the growth in the test with SK-MEL-5 melanoma was 108% (inactive) and 109% (inactive) and 110% (inactive); with UACC-62 melanoma, 112% (inactive) [middle of 4 runs]; in the test with LOX IMVI melanoma it was 100% (inactive) [middle of 4 runs]; in the test with SK-MEL-28 melanoma, 112% (inactive) and 109% (inactive) and 119% (inactive).

In the case of `COc1cc(NCCCCCCCNC(C)C)c2nccc(C)c2c1`, the growth in the test on HCT-15 colon is 89.2% (inactive) and 58.5% (inactive); in the test with HT29 colon it was 53.7% (inactive) and 14.2% (inactive); with SNB-75 CNS, 74.4% (inactive) and 61.1% (inactive); in the test on SNB-19 CNS it was 90.9% (inactive) and 74.2% (inactive); with U251 CNS it was 80.8% (inactive) and 61.3% (inactive); in the test with PC-3 prostate it was 58.1% (inactive) and 75.9% (inactive). Further, the growth in the test with SK-MEL-5 melanoma is 84.3% (inactive) and 64.8% (inactive); in the test with UACC-62 melanoma, 88.2% (inactive) and 3.49% (active); in the test on LOX IMVI melanoma, 92.5% (inactive) and 54.7% (inactive); with SK-MEL-28 melanoma, 105% (inactive) and 91.4% (inactive).

On to `Nc1nc(N)c2cc(S(=O)(=O)c3ccccc3)ccc2n1`, for which the growth with HCT-15 colon is 27.9% (inactive) and 25.6% (inactive); in the test with HT29 colon, 22.9% (inactive) and 15% (inactive); with SNB-75 CNS, 78.7% (inactive) and 76.9% (inactive); in the test on SNB-19 CNS, 38.4% (inactive) and 49.2% (inactive); in the test on U251 CNS it was 30.5% (inactive) and 30.8% (inactive); with PC-3 prostate, 42.9% (inactive) and 52.7% (inactive). Also, the growth with SK-MEL-5 melanoma was 23.3% (inactive) and 25.3% (inactive); in the test with UACC-62 melanoma, 21.5% (inactive) and 53.7% (inactive); in the test on LOX IMVI melanoma, 30.6% (inactive) and 19.2% (inactive); in the test with SK-MEL-28 melanoma it was 71% (inactive) and 68.9% (inactive).

Turning to `O=C(OCc1ccccc1)c1ccccc1`, the growth in the test on HCT-15 colon is 114% (inactive) and 103% (inactive); in the test on HT29 colon it was 114% (inactive) and 87.8% (inactive); with SNB-75 CNS it was 98.7% (inactive); in the test on SNB-19 CNS it was 101% (inactive) and 92.1% (inactive); in the test with U251 CNS, 99.8% (inactive) and 105% (inactive); in the test on PC-3 prostate, 107% (inactive) and 85.4% (inactive). In addition, the growth with SK-MEL-5 melanoma was 104% (inactive) and 101% (inactive); in the test on UACC-62 melanoma, 92.6% (inactive) and 102% (inactive); with LOX IMVI melanoma it was 96.2% (inactive); in the test on SK-MEL-28 melanoma it was 106% (inactive) and 120% (inactive).

Take `CC1(C)OC(=O)C(=Cc2ccc(C#N)cc2)C(=O)O1`: the growth was 109% (inactive) and 104% (inactive) with HCT-15 colon; 97.7% (inactive) and 100% (inactive) with HT29 colon; 97% (inactive) and 96.4% (inactive) in the test on SNB-75 CNS; 98.9% (inactive) and 101% (inactive) with SNB-19 CNS; 89.7% (inactive) in the test on U251 CNS; 84.3% (inactive) and 99.2% (inactive) in the test on PC-3 prostate. Further, the growth is 95.6% (inactive) in the test with SK-MEL-5 melanoma; 101% (inactive) and 117% (inactive) in the test on UACC-62 melanoma; 103% (inactive) in the test with LOX IMVI melanoma; 114% (inactive) and 101% (inactive) in the test with SK-MEL-28 melanoma.

As for `O=C(/C=C/C=C/c1ccc2c(c1)OCO2)N1CCCCC1`, the growth is 101% (inactive) and 95.3% (inactive) in the test on HCT-15 colon; 99.5% (inactive) and 87.6% (inactive) in the test with HT29 colon; 112% (inactive) and 99.4% (inactive) with SNB-75 CNS; 97.2% (inactive) and 99.6% (inactive) in the test with SNB-19 CNS; 95.1% (inactive) and 102% (inactive) with U251 CNS; 97.7% (inactive) and 90% (inactive) in the test with PC-3 prostate. For the same molecule, the growth in the test with SK-MEL-5 melanoma was 97.7% (inactive) and 97.9% (inactive); in the test with UACC-62 melanoma, 92% (inactive) and 90% (inactive); in the test on LOX IMVI melanoma, 97.7% (inactive) and 101% (inactive); in the test on SK-MEL-28 melanoma, 129% (inactive) and 94.1% (inactive).

Turning to `O=[N+]([O-])c1ccc(N/N=C/C2CCCCCC2)c([N+](=O)[O-])c1`, the growth with HCT-15 colon was 89.1% (inactive); with HT29 colon, 100% (inactive); in the test with SNB-75 CNS, 117% (inactive); in the test on SNB-19 CNS it was 102% (inactive); with U251 CNS, 96.8% (inactive); in the test with PC-3 prostate it was 79.7% (inactive). Also, the growth in the test with SK-MEL-5 melanoma is 96.9% (inactive); in the test with UACC-62 melanoma, 81% (inactive); in the test on LOX IMVI melanoma, 89.2% (inactive); in the test on SK-MEL-28 melanoma it was 99.7% (inactive).

With `Cc1cc2nc3ccc(=[N+](C)C)cc-3sc2cc1N`, the growth was 8.48% (active) and 7.46% (active) in the test with HCT-15 colon; 3.91% (active) and 19.4% (inactive) in the test on HT29 colon; 88.2% (inactive) and 22.1% (inactive) in the test on SNB-75 CNS; -17.2% (active) and -4.45% (active) in the test with SNB-19 CNS; 1.01% (active) and -31% (active) with U251 CNS; -1.87% (active) and -5.43% (active) with PC-3 prostate. Also, the growth in the test with SK-MEL-5 melanoma is -92.2% (active) and -90.1% (active); with UACC-62 melanoma, -31.9% (active) and 23.3% (inactive); in the test with LOX IMVI melanoma, -19.1% (active) and -29.2% (active); with SK-MEL-28 melanoma it was -9.76% (active) and 20.1% (inactive).
